In PubChem BioAssay (Tox21) one finds Potency and outcome data, which are given here for 26 compounds.

Inconclusive results are not listed. Some structures have more than one record in an assay (separate samples or runs), and their calls can disagree. The source made the active and inactive calls. Unless noted, the call rests on the fitted dose curve; in most records, active means well fitted curve in the direction sought with a large enough effect in the repeat runs; inconclusive means weak or mixed curves; inactive means no such curve, though single readings can be large; an effect the other way counts as inactive or inconclusive.

For experiment [1], the target named is Retinoic acid receptor RXR-alpha (Homo sapiens) (UniProt P19793). As to the kind of experiment: qHTS assay to identify small molecule agonists of the RXR signaling pathway (AID 1159527; calls by dose curve; further: nearly all actives have a fitted effect of over 35% in size; further: potency means the concentration at half of the fitted maximal effect). Put shortly: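 Agonist-mode beta-lactamase reporter assay: HEK 293T RXR-alpha-UAS-bla cells treated 16 hr at 37 C with compounds, 9-cis retinoic acid as positive control. LiveBLAzer FRET substrate, 405 nm excitation, 460/530 nm emission.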
For orientation: qHTS replaces the single test concentration by a dilution series.

Experiment [2] in a line: qHTS assay to identify small molecule agonists of the RXR signaling pathway - cell viability counter screen (AID 1159529). Further: nearly all actives have a fitted effect of over 50% in size. Further: potency means the concentration at half of the fitted maximal effect. Put shortly:
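CellTiter-Glo luminescence gave viability in the wells also read for beta-lactamase. Cells (RXR-alpha-UAS-bla HEK 293T, 2% charcoal-stripped FBS medium) had 5 hr plating, then 16 hr compound exposure at 37 C; tetraoctyl ammonium bromide served as positive control.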

Experiment [3] in a line: qHTS assay to identify small molecule antagonists of the retinoid acid receptor (RAR) signaling pathway - cell viability counter screen (AID 1159551). Further: nearly all actives have a fitted effect of over 35% in size. Put shortly: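 Measured by luminescent ATP detection, viability reflects C3RL4 cells treated 6 h at 37 C with test chemicals in the presence of 1 uM (final) retinol.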
Experiment [4] in a line: qHTS assay to identify small molecule antagonists of the retinoic acid receptor (RAR) signaling pathway (AID 1159552; further: nearly all actives have a fitted effect of over 50% in size). Put shortly:
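Luminescent RARE reporter read-out in C3RL4 cells: 6 hr co-treatment at 37 C of test compounds with retinol at 1 uM final. Cells plated overnight beforehand; luciferase reagent incubated 30 min at room temperature before reading.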

A short description of experiment [5]: qHTS assay to identify small molecule agonists of the retinoic acid receptor (RAR) signaling pathway (AID 1159553). Further: potency means the concentration at half of the fitted maximal effect. Conditions: C3RL4 RARE luciferase reporter, agonist, 6 h; activation: at 73.3 µM (top of the series) unless noted. Put shortly:
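6 hr compound exposure (DMSO vehicle) of overnight-plated C3RL4 RARE-luc cells at 37 C; luminescence quantified after 30 min RT with luciferase reagent.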

Experiment [6] in a line: qHTS assay to identify small molecule antagonists of the estrogen related receptor (ERR) signaling pathway from Tox21 library - cell viability counter screen (AID 1224834). Further: nearly all actives have a fitted effect of over 30% in size. Further: potency means the concentration at half of the fitted maximal effect. Put shortly: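 Seeded ERR cells were rested 6 h at 37 C/5% CO2 before compounds, positive and negative controls or DMSO were added. Incubation continued for 17.5 h, and viability was then quantified by CellTiter-Fluor fluorescence.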

The target of experiment [7] is Luciferin 4-monooxygenase (Photinus pyralis) (UniProt P08659). In words: qHTS assay to identify small molecule inhibitors of firefly luciferase (AID 1224835). Further: nearly all actives have a fitted effect of over 25% in size. Further: potency means the concentration at half of the fitted maximal effect. Put shortly: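 Quantitative HTS format; KM concentrations of both substrates. Purified P. pyralis FLuc activity quantified from luminescence images.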
Experiment [8] can be described thus: qHTS assay to identify small molecule agonists of the constitutive androstane receptor (CAR) signaling pathway - cell viability counter screen (AID 1224836). Further: nearly all actives have a fitted effect of over 45% in size. Put shortly: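 Cell viability multiplexed with the CAR agonist screen: CellTiter-Fluor fluorescence after 23 hr at 37 C. HepG2-CYP2B6-hCAR cells got compounds at 15 concentrations with PK11195 at 0.75 uM final.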

A short description of experiment [9]: qHTS assay to identify small molecule antagonists of the estrogen related receptor (ERR) signaling pathway - cell viability counter screen (AID 1224818).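 Further: viability measured after 17.5 h of compound exposure.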 Put shortly:
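Compounds dissolved in DMSO were applied to ERR cells seeded at 2,000 per well 6 h earlier. Cell viability followed 17.5 h later via 30-min CellTiter-Fluor fluorescence.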

The nature of experiment [10]: qHTS assay to identify small molecule antagonists of the estrogen related receptor signaling pathway with the pleiotropic PPARgamma coactivator (PGC) cell viability counter screen (AID 1224822;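 further: viability read after 17.5 h compound exposure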). An excerpt:
National Center for Advancing Translational Sciences [NCATS]
NIH Chemical Genomics Center [NCGC]
U.S. Environmental Protection Agency [EPA]
National Institutes of Environmental Health Sciences [NIEHS]
National Toxicology Program [NTP]
U.S. Food and Drug Administration [FDA]
Estrogen related receptors (ERRs), the first orphan nuclear receptors discovered, play an important role in the control of cellular energy metabolism. ERRs are required for high-energy production in response to the environmental challenges. The pleiotropic PPARgamma coactivator (PGC) is a major partner of ERR and a key regulator in energy homeostasis. Together they have been implicated in the etiology of metabolic disorders such as Type 2 diabetes and metabolic syndrome. ERR-alpha was also identified as an adverse marker for breast cancer progression; ERR-alpha-positive tumors have a poor prognosis. To screen and to identify environmental compounds that perturb the ERR and PGC/ERR signaling pathways could provide valuable information for potential therapeutic or preventive measures in the treatment of metabolic disease. To differentiate true PGC/ERR antagonists or agonist from cytotoxic substances, the assay is multiplexed with cell viability assay.
Tox21 Assay Protocol Summary:
The PGC/ERR cells were dispensed at 2,000 cells/5 ul/well in 1536-well white plates using a Multidrop dispenser. After the assay plates were incubated at a 37 C/5% CO2 incubator for 6 hours, 23 nL of compounds dissolved in DMSO, positive and negative controls or DMSO only was transferred to the assay plate by a pin tool. The plates were incubated at 37 C for 17.5 hours. 1 ul/well of CellTiter-Fluor reagent was added into the assay plates using a Flying Reagent Dispenser. After 30 min incubation at 37 C/5% CO2, the fluorescence intensity in the plates was measured using a ViewLux plate reader.

Luciferin 4-monooxygenase (Photinus pyralis), sequence (P08659 whole entry, looked up): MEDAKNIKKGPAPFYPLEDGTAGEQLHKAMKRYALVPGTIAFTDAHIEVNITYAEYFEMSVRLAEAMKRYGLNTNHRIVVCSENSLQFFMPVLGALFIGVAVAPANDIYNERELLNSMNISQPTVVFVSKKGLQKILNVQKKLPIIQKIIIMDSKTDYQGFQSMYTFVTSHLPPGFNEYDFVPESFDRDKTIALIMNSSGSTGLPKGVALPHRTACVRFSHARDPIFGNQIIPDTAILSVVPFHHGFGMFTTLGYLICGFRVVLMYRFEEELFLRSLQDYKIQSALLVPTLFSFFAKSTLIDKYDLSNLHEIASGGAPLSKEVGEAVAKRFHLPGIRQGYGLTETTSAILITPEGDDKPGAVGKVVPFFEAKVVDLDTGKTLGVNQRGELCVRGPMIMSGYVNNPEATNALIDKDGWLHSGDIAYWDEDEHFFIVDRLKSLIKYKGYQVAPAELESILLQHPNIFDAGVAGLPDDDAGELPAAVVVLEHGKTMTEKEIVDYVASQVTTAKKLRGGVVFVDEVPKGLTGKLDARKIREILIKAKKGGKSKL
Retinoic acid receptor RXR-alpha (Homo sapiens), sequence (P19793 whole entry, looked up): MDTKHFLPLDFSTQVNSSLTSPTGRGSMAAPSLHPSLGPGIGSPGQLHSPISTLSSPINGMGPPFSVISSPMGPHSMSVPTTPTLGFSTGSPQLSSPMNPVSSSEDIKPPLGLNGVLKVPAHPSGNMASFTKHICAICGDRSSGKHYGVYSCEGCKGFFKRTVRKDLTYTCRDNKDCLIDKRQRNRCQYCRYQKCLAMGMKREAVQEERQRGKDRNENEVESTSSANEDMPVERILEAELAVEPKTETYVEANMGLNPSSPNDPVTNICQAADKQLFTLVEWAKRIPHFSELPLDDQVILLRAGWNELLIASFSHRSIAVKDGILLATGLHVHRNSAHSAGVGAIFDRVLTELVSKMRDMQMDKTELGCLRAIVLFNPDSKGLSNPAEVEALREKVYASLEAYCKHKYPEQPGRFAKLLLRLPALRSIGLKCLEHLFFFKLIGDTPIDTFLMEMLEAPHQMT

Regarding `O=NN1CCCC1`, the Potency result in [1], in [2], in experiment [4] and in experiment [5] was “inactive” throughout. For the same compound, the result in experiment [3] was inactive. Besides, the Potency was 45.3 µM (active) and inactive in [6]; 83.4 µM (active) and inactive in experiment [7].
`CON(C)C(=O)Nc1ccc(Cl)c(Cl)c1`: the Potency entry in experiment [1], in experiment [2], in experiment [4] and in experiment [6] was “inactive” in each case. Also, the result in experiment [3] was inactive. Further, the Potency in experiment [5] is 24.3 µM (active).
Consider `CC(C#N)CCC#N` (centres undefined), for which the Potency entry in experiment [1], in experiment [2], in [4], in experiment [5], in experiment [6] and in experiment [7] was “inactive” throughout. Besides, in experiment [8], the Potency entry was “inactive”. Moreover, the call in experiment [3] was inactive.
As to `OC(O)C(Cl)(Cl)Cl`, the Potency entry in [1], in experiment [2], in experiment [4], in experiment [5], in experiment [6] and in experiment [7] was “inactive” throughout. Besides, the result in experiment [3] was inactive.
As to `O=c1n(Cl)c(=O)n(Cl)c(=O)n1Cl`, the Potency result in [1], in experiment [2], in [4], in experiment [5], in experiment [6] and in [7] was “inactive” throughout. The Potency entry in experiment [8] was “inactive”. Also, the call in [3] was inactive.
Regarding `CC(C)(Cl)Cl`, the Potency entry in experiment [1], in [2], in [4], in experiment [5], in experiment [6] and in experiment [7] was “inactive” throughout. The Potency result in [8] was “inactive”. The compound was classed as inactive in experiment [3].
For the compound `CCCCCCCCCl`, the Potency entry in experiment [1], in experiment [2], in experiment [4], in experiment [5], in [6] and in experiment [7] was “inactive” throughout. In experiment [8], the Potency result is “inactive”. Moreover, the call in experiment [3] was inactive.
Consider `Clc1ccc(Cl)cc1`, for which the Potency entry in [1], in experiment [2], in [4], in experiment [5], in experiment [6] and in experiment [7] was “inactive” each time. For the same compound, in experiment [8], the Potency entry was “inactive”. Also, the outcome in experiment [3] was inactive.
For `Cc1cc(Cl)ccc1O`, the Potency result in experiment [1], in experiment [2], in [4], in [5], in experiment [6] and in experiment [7] was “inactive” throughout. Further, in experiment [8], the Potency result was “inactive”. Further, in [3], the compound was called inactive.
As to `CC1C=[C-]C=C1.[C-]#[O+].[C-]#[O+].[C-]#[O+].[Mn]`, the Potency entry in [1], in [2], in [4], in [5], in [6] and in experiment [7] was “inactive” throughout. Moreover, in experiment [8], the Potency entry was “inactive”. For the same compound, the result in experiment [3] was inactive.
With `CNC(=O)Oc1ccccc1OC(C)C`, the Potency entry in experiment [1], in experiment [2], in [4], in experiment [5], in experiment [6] and in [7] was “inactive” in each case. Further, the Potency entry in experiment [8] was “inactive”. Moreover, in experiment [3], the compound was called inactive.
Consider `Clc1ccccc1Cl`, for which the Potency entry in experiment [1], in [2], in experiment [4], in experiment [5], in experiment [6] and in [7] was “inactive” throughout. Besides, the Potency result in [8] was “inactive”. Also, the compound was classed as inactive in [3].
Regarding `CCC[N+](=O)[O-]`, the Potency result in experiment [1] was “inactive”. Besides, the Potency is 30.3 µM (active) and inactive in experiment [2]; 26.8 µM (active) and inactive in experiment [6]; 34.9 µM (active) and inactive in [7]. Moreover, the compound was called inactive in experiment [3].
Take `O=c1[nH]c2ccccc2c(=O)o1`: the Potency entry in experiment [1], in experiment [2], in experiment [4], in experiment [5], in experiment [6] and in experiment [7] was “inactive” throughout. Also, the Potency result in [8] is “inactive”. In addition, the outcome in [3] was inactive.
Consider `CCOP(OCC)OCC`, for which the Potency in experiment [1] was 22.3 µM (active) and inactive. Besides, the Potency entry in experiment [2], in experiment [4], in experiment [5], in [6], in experiment [7] and in [8] was “inactive” each time. In [3], the compound was called inactive.
As to `CC(C)(C)OOC(=O)c1ccccc1`, the Potency entry in [1], in [2], in [4], in experiment [5], in [6] and in [7] was “inactive” each time. For the same compound, the Potency entry in [8] was “inactive”. In addition, in experiment [3], the compound was called inactive.
For `C#CC(C)(C)NC(=O)c1cc(Cl)cc(Cl)c1`, the Potency result in [1], in [2], in experiment [4], in experiment [5], in experiment [6] and in experiment [7] was “inactive” in each case. In addition, the Potency result in experiment [8] was “inactive”. Moreover, the outcome in [3] was inactive.
For the compound `Cn1cc(-c2ccccc2)c(=O)c(-c2cccc(C(F)(F)F)c2)c1`, the Potency entry in experiment [1], in [2], in [4], in [5] and in experiment [7] was “inactive” throughout. Moreover, the compound was called inactive in experiment [3].
On to `CN=C=S`, for which the Potency result in experiment [1], in [2], in [4], in experiment [5], in experiment [6] and in [7] was “inactive” each time. Moreover, in [8], the Potency entry is “inactive”. The result in [3] was inactive.
For the compound `CC(NC(C)(C)C)C(=O)c1cccc(Cl)c1` (centres undefined), the Potency entry in experiment [1], in experiment [2], in [6] and in experiment [7] was “inactive” each time. The outcome in experiment [3], in experiment [9] and in [10] was inactive.
Regarding `CCc1cccc(C)c1N(C(=O)CCl)C(C)COC` (centres undefined), the Potency result in experiment [1], in [2], in [4], in [5], in experiment [6] and in experiment [7] was “inactive” in each case. Also, the Potency entry in experiment [8] is “inactive”. Also, in [3], the call was inactive.
For the compound `CCCCCOC(=O)c1ccccc1C(=O)OCCCCC`, the Potency entry in experiment [1], in [2], in [6] and in experiment [7] was “inactive” throughout. Moreover, the compound was called inactive in [3].
As for `O=[N+]([O-])c1ccc(Oc2ccc(Cl)cc2Cl)cc1`, the Potency in experiment [1] was 696 nM (active); in experiment [2], 43.9 µM (active) and inactive. Besides, the call in [3] was inactive. Besides, the Potency entry in experiment [6], in experiment [7] and in experiment [8] was “inactive” throughout.
In the case of `ClCCBr`, the Potency result in [1], in experiment [2], in experiment [6] and in experiment [7] was “inactive” in each case. Also, the compound was classed as inactive in experiment [3].
For `Nc1ccc(Br)cc1`, the Potency result in experiment [1], in experiment [2], in experiment [4], in experiment [5], in [7] and in [8] was “inactive” each time. The compound was called inactive in experiment [3].
In the case of `CN(C)CCO`, the Potency entry in [1], in experiment [2], in experiment [4], in experiment [5], in experiment [6] and in experiment [7] was “inactive” each time. Further, the Potency result in experiment [8] was “inactive”. In addition, in [3], the result was inactive.
